Compound activity: PubChem, National Center for Advancing Translational Sciences (NCATS)
HT1080 IDH1KD tx: kills HT-1080 cells with IDH1 knockdown; HT-1080 IDH1 knockdown viability, ATP luminescence, 48 h; Potency, µM (highest dose often 46.1 µM), for inactives: top-dose activity, negative = toxicity, usual class: cytotoxic; 2% of 360,000 active;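 note: potency is the fitted concentration of half-maximal effect; 0% = DMSO wells and -100% = cell-free medium wells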
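Knockdown cells (IDH1KD HT-1080) received compounds 2 h after plating at 750 cells/well and were kept 48 h at 37 °C in 5% FBS RPMI. A CellTiter-Glo luminescence read gave % activity for curve fitting.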
IL-1B inflam inh: inhibitors of inflammasome signaling (IL-1 beta secretion). 4.7% of 360,000 active. AID 743279. activity change, % at 57.5 µM. THP-1 LPS/ATP IL-1B secretion, AlphaLISA, 16 h; stronger effect = lower value; in the data active = activity change below about -50%; inconclusive = mostly about -30% to -49%
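Secreted IL-1B measured by AlphaLISA bead assay after 16 h compound exposure of THP-1 cells; compounds (final up to 57.5 uM) added 1 h before LPS (250 ng/mL) and ATP (1.25 mM) stimulation; lower signal means less secretion.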
HT1080NT lethal: kills 2HG-producing HT-1080-NT fibrosarcoma cells; HT-1080-NT fibrosarcoma viability, CellTiter-Glo ATP luminescence, 48 h; Potency, µM (series often up to 46.1 µM), inactives show top-dose activity, negative = less viability, most hits filed as cytotoxic; 1.6% of 360,000 active; AID 686970;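 note: NT is the 2HG producing partner of a matched IDH1 knockdown line; potency is the fitted concentration of half-maximal effect; 0% = DMSO-treated cells and -100% = media-only wells without cells; nearly all actives have a fitted effect of over 55% in size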
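Read-out is CellTiter-Glo luminescence after 10 minutes at room temperature, following 48 hours' compound treatment of HT-1080-NT cells (750 cells/well, RPMI, 5% FBS, 37 degrees C).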
TDP1 cell CPT: growth inhibition of DT40 Tdp1-/-;hTDP1 cells with camptothecin (screen for TDP1 inhibitors); chicken DT40 Tdp1-/-;hTDP1 cells + 20 nM CPT, ATP luminescence, 48 h; Potency, µM (doses to about 46.2 µM), for the others: top-dose activity change, negative = growth inhibition, usual class: inhibitors; 12% of 420,000 active; note: potency is the fitted concentration of half-maximal effect; nearly all actives have a fitted effect of over 55% in size
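Cell growth measured by CellTiter-Glo luminescence after a minimum 48 h, 37 C compound exposure with 20 nM CPT in Tdp1-knockout DT40 cells stably expressing hTDP1, seeded 400/well; qHTS titration format.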
DT40 TDP1 no CPT: qHTS for Inhibitors of human tyrosyl-DNA phosphodiesterase 1 (TDP1): qHTS in cells in absence of CPT; DT40 Tdp1-/- hTDP1 cells, no CPT, ATP luminescence, 48 h; Potency, µM (doses to about 46.2 µM), for the others: at the top dose activity change, negative = growth inhibition, usual class: inhibitors; 15% of 420,000 active; AID 686978, 2013; note: potency is the fitted concentration of half-maximal effect; nearly all actives have a fitted effect of over 55% in size
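Growth kinetics read by CellTiter-Glo luminescence after ≥48 hr at 37 °C. Cells: DT40 Tdp1-/- stably carrying human TDP1, 400 per well, compound exposure in the absence of CPT (DMSO vehicle).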
Active calls of the source: *; i = inactive; ? = inconclusive; · = not tested or not shown; [ ] = dose if it differs, or a comment. In the library only some 19% were active in any assay of this set; here they are far more common. Unless noted, calls come from the whole dose curve; as a rule, active = well fitted curve in the direction sought with a large enough effect; inconclusive = small, poorly fitted or top-dose-only effect, or another doubt; inactive = no such curve, though single readings can be large; an effect the other way counts as inactive or inconclusive. Unless noted, % is set by controls: 0 for no effect and ±100 for the full control effect.

SMILES | HT1080 IDH1KD tx | IL-1B inflam inh | HT1080NT lethal | TDP1 cell CPT | DT40 TDP1 no CPT
O=C(CN1CCN(Cc2ccc3c(c2)OCO3)CC1)Nc1cc(S(=O)(=O)N2CCCC2)ccc1Cl | 10% | -3 | 3% | ? | 16µM*
CCN(CC)C(=O)COc1ccc(/C=N/NC(=O)c2cc(-c3ccccc3OC)nc3ccccc23)cc1OC | -4% | · | 1% | ? | ?
Cc1ccc(C)c(OC2=NS(=O)(=O)c3ccccc32)c1 | 9% | 3 | 14% | 18µM* | 21µM*
Cc1ccccc1N1C(=O)C(Oc2ccc(Cl)cc2)C1CNC(C)(C)C (configuration not stated) | -10% | -55* | -12% | ? | ?
O=[N+]([O-])c1c(Nc2ccccn2)cc(Cl)c2nonc12 | ? | -101* | ? | 1.8µM* | 5.2µM*
COc1ccc(C2C(C#N)=C(N)N(c3ccccc3)C3=C2C(=O)CCC3)cc1Cn1cc([N+](=O)[O-])cn1 (configuration not stated) | ? | -74* | ? | ? | ?
O=C(CSc1nc(-c2cccs2)cc(C(F)(F)F)n1)Nc1ccccc1Cl | · | · | · | ? | 18µM*
O=S(=O)(Nc1ccc2c(c1)nc1n2CCN(Cc2ccccc2)C1)c1ccccc1 | -23% | -1 | -10% | 23µM* | 23µM*
COc1cccc(NC(=O)c2c(C)cc(C)cc2CC(C)(C)C(=O)O)c1 | -4% | -26 | 29% | 3% | -25%
COc1ccccc1N1CCN(c2csc3ccc(Cl)cc3c2=O)CC1 | · | · | · | -10% | -18%
CC(=O)N1c2ccc(S(=O)(=O)NCCC(=O)Nc3ccc(Cl)cc3)cc2CC1C (configuration not stated) | 2% | 3 | 7% | 18µM* | ?
CC(C)C(=O)Nc1c(-c2cccs2)c(=O)c2ccccc2n1C | 7% | 4 | 3%[9.24 µM] | 0% | -7%
Cc1ccccc1CSc1nc2c(c(=O)[nH]1)CCC2 | 4% | 11 | -1% | ? | -30%
Cc1ccc(O/C=C2/Nn3c(nnc3-c3cc(-c4ccccc4)n[nH]3)S2)cc1 | · | · | · | 7.1µM* | 16µM*
CCOc1ccc(NC(=O)CN2C(=O)CSc3ccc(S(=O)(=O)N4CCCC4)cc32)cc1 | 2% | ? | -1% | ? | ?
COC(=O)c1cc2c(s1)-c1ccccc1OC2 | 13% | 35 | 0% | 1% | -24%
CN(C1CCCCC1)S(=O)(=O)c1ccc2c(c1)c(=O)c(C(=O)N1CCN(c3ccc(F)cc3)CC1)cn2C | · | · | · | -10% | -10%
Cc1cc(/C=N/NC(N)=S)c(C)n1-c1ccc(Br)cc1 | ? | 1 | ? | 2.9µM* | 8.2µM*
O=C1Nc2ccc(S(=O)(=O)Nc3ccccc3O)c3cccc1c23 | · | · | · | 0% | -22%
CCOC(=O)Nc1ccc2c(c1)N(C(=O)OC)c1ccccc1CC2 | ? | 24 | ? | ? | ?
O=C(CSc1nc2ccc(Cl)cc2[nH]1)NC1CCCc2ccccc21 (configuration not stated) | ? | ? | -21% | ? | 21µM*
CCOC(=O)c1sc(SC)c2c1CCC/C2=N/OC | 3% | 12 | 0% | 4% | -1%
Oc1c(C(c2ccccc2F)N2CCCCC2)sc2nc(-c3ccco3)nn12 (configuration not stated) | · | · | · | 8% | 2%
COc1ccc(Oc2nnnn2-c2ccccc2)cc1 | 3% | -20 | ? | 9% | -4%
O=C(N/N=C/c1cccc(O)c1)c1cc(C2CC2)nc2ccccc12 | ? | 49 | -29% | ? | ?
SMILES | HT1080 IDH1KD tx | IL-1B inflam inh | HT1080NT lethal | TDP1 cell CPT | DT40 TDP1 no CPT
O=C1C=C(c2ccc(F)cc2OCc2ccccc2)C[C@@H](c2ccc(F)cc2)C1 | -17% | -18 | -15% | -9% | 4%
Cc1nn(-c2ccccc2)c(N2CCCCC2)c1/C=N/NC(=O)c1ccncc1 | -4% | 12 | -11% | 13µM* | 23µM*
O=C(COC(=O)c1ccccn1)Nc1nc(-c2cccc([N+](=O)[O-])c2)cs1 | 7% | -30 | -2% | ? | 18µM*
Cn1nc(C2CC2)cc1NC(=O)C1(C)CCN1C(=O)c1ccccc1CCc1ccccc1 (configuration not stated) | 6% | -9 | ? | 29µM* | 16µM*
Cc1cc(C)n2nc(SCC(=O)N3CCCCC3C)nc2n1 (configuration not stated) | 3% | 24 | 7% | -17% | 8%
O=C(NC1CCCCC1)c1c2c(nc3ccccc13)CCC2 | -11% | -8 | -6% | 0% | -10%
O=C(c1ccc2nc[nH]c2c1)N1CCN(c2cccc(C(F)(F)F)c2)CC1 | -7% | i | 7% | ? | 16µM*
O=C1CCCCN1CC(=O)N1CCCC(Nc2ccc(F)c(F)c2)C1 (configuration not stated) | 22% | 10 | 7% | 21µM* | ?
COCC(=O)N1CCC2(CC1)CCN(c1ncccn1)CC2 | · | · | · | 13% | -7%
CC(O)(c1ccc(F)c(F)c1)c1nc(-c2cccc(C(F)(F)F)c2)cs1 (configuration not stated) | ? | -16 | ? | 18µM* | ?
CC(=O)N1CCN(c2ccc(NC(=O)c3ccc(Cl)c(Cl)c3)cc2)CC1 | 7% | -2 | 4% | ? | ?
CCOC(=O)c1c(CC(C)C)csc1NC(=O)CCl | -9% | -24 | -9% | 13µM* | 10µM*
CCOc1ccc2oc(=O)cc(CN3CCN(Cc4ccc(F)cc4)CC3)c2c1 | · | · | · | 16µM* | 23µM*
CC(=O)c1c(C)[nH]c(C(=O)OCc2nnc(-c3ccccc3)o2)c1C | -16% | 25 | -2% | ? | 13µM*
CCN(CC)c1cccc(OC(=O)c2cccnc2Cl)c1 | 22% | -1 | 6% | 4% | 11%
Cc1ccc2nc(C(Cl)(Cl)Cl)nc(N/N=C/c3ccncc3)c2c1 | -6% | 38 | -4% | -20% | ?
COc1ccccc1-c1cc(-c2cc(Cl)ccc2O)n[nH]1 | 2% | 0 | 5% | -4% | -9%
CNC(=S)N1N=C(c2ccc(Br)cc2)CC1c1ccc(OC)cc1 (configuration not stated) | -1% | -11 | 7% | ? | 9.2µM*
